Where “and” joins values, the source holds several entries; their conditions need not be identical. Equal entries are not always repeated. Results filed as inconclusive are left out. Entries that show only a call come without a potency. Calls of active or inactive are those of the source. Calls come from the whole dose curve; as a rule, active = well fitted cell-killing curve with a large enough effect; inconclusive = small, poorly fitted or top-dose-only effect; inactive = no such curve, though single readings can be large or run the other way.
Experiment: qHTS of pediatric cancer cell lines to identify multiple opportunities for drug repurposing: Confirmatory screen for U-2 OS cells (AID 1347122); note: nearly all actives have a fitted effect of over 65% in size
Settings: U-2 OS osteosarcoma cell viability; series mostly up to 45.9 µM
Excerpt: Drug repurposing or repositioning has been offered as a strategy for drug development in oncology programs. This approach has special potential for childhood cancers and other rare or orphan diseases, where the expected return on new drug development has been a disincentive to pharmaceuticals.
In this project we exploit the poly-pharmacology of drugs to discover new indications via phenotypic screening of a panel of 19 well-characterized cell lines derived from solid tumors seen in children and adolescents. The goal is to identify approved drugs with previously unrecognized anticancer properties that has the potential to reveal new mechanisms and biological processes involved in carcinogenesis or drug resistance. We employed a titration-based paradigm (quantitative high-throughput screening or qHTS), where all compounds were tested at multiple concentrations for their effect on cell viability. Concentration-response curves (CRCs) were derived directly from the primary screen, and both potency and efficacy values were used to identify compounds with robust bioactivity profiles. We screened the NIH Chemical Genomics Center (NCGC) Pharmaceutical Collection (NPC) and Mechanism Interrogation Plate (MIPE) small molecule collections of approved and investigational compounds against these cell lines; and measured metabolically active cells after 48 hours of compound treatment as a proxy for cell viability.
Assay Submitter: Nathalia J. Martinez, National Center for Advancing Translational Sciences, National Institutes of Health, Rockville, MD, USA; email: natalia.martinez@nih.gov
[1] Shen, M et al. Quantitative high-throughput phenotypic screening of pediatric cancer cell lines identifies multiple opportunities for drug repurposing. Oncotarget 2017 Dec 19;9(4):4758-4772. PMID 29435139.
The cells were obtained from University of North Carolina (UNC), Pediatric Preclinical Testing Program (PPT), and Coriell Institute (CI).
qHTS cell viability assay:
Cells were assayed in growth media at a density of 500-1,000 cells/well. Five microliters of cells were dispensed into 1,536-well, white, solid-bottom, TC-treated plates (Greiner Bio One) using a multidrop dispenser and incubated at 37 degrees C, 5% CO2, under a humidified atmosphere for 5 hours. Twenty-three nanoliters of compounds and controls (neutral control DMSO or positive control bortezomib at final concentration of 2.3 µM) were subsequently transferred by Kalypsys pintool. For primary screens, the MIPE collection was tested at 11-point dilutions (final concentrations range from 0.78 nM to 46 µM) and the NPC collection at 8-point dilutions (final concentrations range from 0.59 nM to 46 µM). Compounds tested in follow-up screens were assayed at 11-point dilutions. Cells were incubated for 48 hours, followed by addition of 3 µL of CellTiter-Glo (Promega). After a 15 min incubation at room temperature, samples were analyzed for luminescence intensity using a ViewLux High-throughput CCD imager equipped with clear filters.
With `CC(C(=O)O)c1ccc2c(c1)CC(=O)c1ccccc1S2` (stereo unspecified) the Potency was “inactive”.
In the case of `Nc1[nH]c(=O)ncc1F`, the Potency is reported as “inactive”.
For `CCOC(=O)[C@H](CCc1ccccc1)N[C@H]1CS[C@H](c2cccs2)CN(CC(=O)O)C1=O`, the Potency was “inactive”.
For `COc1nc(N)nc2c1ncn2[C@@H]1O[C@H](CO)[C@@H](O)[C@@H]1O`, the Potency was “inactive”.
For `C[C@@H](CN1CC(=O)NC(=O)C1)N1CC(=O)NC(=O)C1`, the Potency was “inactive”.
With `Cn1nnc2c(C(N)=O)ncn2c1=O` the Potency was “inactive”.
For `COC(=O)Nc1nc2ccc(C(=O)c3ccccc3)cc2[nH]1`, the Potency was 1.85 µM (active).
In the case of `CNNCc1ccc(C(=O)NC(C)C)cc1`, the Potency is reported as “inactive”.
For `O=S(=O)(O)CCS`, the Potency was “inactive”.
For `COc1cc(NCc2ccc3nc(N)nc(N)c3c2C)cc(OC)c1OC`, the Potency was “inactive”.
In the case of `COC(=O)Nc1nc2ccc(S(=O)c3ccccc3)cc2[nH]1` (stereo unspecified), the Potency is reported as 2.93 µM (active).
In the case of `CC(C)(C#N)c1cc(Cn2cncn2)cc(C(C)(C)C#N)c1`, the Potency is reported as “inactive”.
In the case of `Oc1c(Cl)cc(Cl)c2cccnc12`, the Potency is reported as 9.27 µM (active).
With `C[C@@H]1C[C@H]2[C@@H]3CCC4=CC(=O)C=C[C@]4(C)[C@@]3(Cl)[C@@H](O)C[C@]2(C)[C@@]1(OC(=O)c1ccco1)C(=O)CCl` the Potency was 3.29 µM (active).
With `CS(=O)(=O)c1ccc([C@@H](O)[C@@H](CO)NC(=O)C(Cl)Cl)cc1` the Potency was “inactive”.
In the case of `COc1cc([C@@H]2c3cc4c(cc3[C@H](O)[C@H]3COC(=O)[C@H]23)OCO4)cc(OC)c1OC`, the Potency is reported as 0.0737 µM (active).
In the case of `Nc1nc(F)nc2c1ncn2[C@@H]1O[C@H](CO)[C@@H](O)[C@@H]1O`, the Potency is reported as 1.47 µM (active).
For `S=P(N1CC1)(N1CC1)N1CC1`, the Potency was “inactive”.
With `COc1ccc(C(=O)CC(=O)c2ccc(C(C)(C)C)cc2)cc1` the Potency was “inactive”.
For `CCC(=O)O[C@]1(C(=O)CCl)[C@@H](C)C[C@H]2[C@@H]3CCC4=CC(=O)C=C[C@]4(C)[C@@]3(F)[C@@H](O)C[C@@]21C`, the Potency was “inactive”.
In the case of `COc1cc2c(Nc3ccc(Br)cc3F)ncnc2cc1OCC1CCN(C)CC1`, the Potency is reported as “inactive”.
In the case of `Nc1nc(=S)c2[nH]cnc2[nH]1`, the Potency is reported as 1.04 µM (active) and 928 nM (active).
In the case of `CN(C)c1ccc(C(=C2C=CC(=[N+](C)C)C=C2)c2ccc(N(C)C)cc2)cc1`, the Potency is reported as 1.85 µM (active).
With `CC(C)NCC(O)c1ccc(NS(C)(=O)=O)cc1` (stereo unspecified) the Potency was “inactive”.
With `CC(C)(C)C(=O)OCOP(=O)(COCCn1cnc2c(N)ncnc21)OCOC(=O)C(C)(C)C` the Potency was “inactive”.
With `CN1CCCC(n2nc(Cc3ccc(Cl)cc3)c3ccccc3c2=O)CC1` (stereo unspecified) the Potency was “inactive”.
For `CNCC[C@H](Oc1cccc2ccccc12)c1cccs1`, the Potency was “inactive”.
For `O=C(NCC1CN(c2ccc(N3CCOCC3=O)cc2)C(=O)O1)c1ccc(Cl)s1` (stereo unspecified), the Potency was “inactive”.
For `COC(=O)Nc1nc2ccc(Sc3ccccc3)cc2[nH]1`, the Potency was 3.69 µM (active).
For `CCCCOc1ccc(CC(=O)NO)cc1`, the Potency was “inactive”.
For `CNS(=O)(=O)CCc1ccc2[nH]cc(C3CCN(C)CC3)c2c1`, the Potency was “inactive”.
For `Nc1nc(N)c2nc(CNc3ccc(C(=O)NC(CCC(=O)O)C(=O)O)cc3)cnc2n1` (stereo unspecified), the Potency was “inactive”.
For `COc1ccc(-c2ccc3cc(C(=O)O)ccc3c2)cc1C12CC3CC(CC(C3)C1)C2`, the Potency was 0.0827 µM (active).
For `CC1CC2C3CCC4=CC(=O)C=C[C@]4(C)[C@@]3(F)[C@@H](O)C[C@]2(C)[C@@]1(O)C(=O)CO` (stereo partly specified), the Potency was “inactive”.
With `O=NN(CCCl)C(=O)NC1CCCCC1` the Potency was “inactive”.
For `NC(=O)c1cccnc1`, the Potency was “inactive”.

— PubChem BioAssay (NCATS)
Potency is the fitted concentration of half-maximal effect.
